# Experimental data reported in PubChem BioAssay (NCATS).
# “And” between values parts separate entries of the source, which are not always exact repeats. Equal entries are not always repeated. A number with no mark means an inactive call. Inconclusive results are not listed. The source made the active and inactive calls. Unless noted, the call rests on the fitted dose curve; in most records, active means well fitted curve in either direction with a large enough effect (not every such curve was filed as active); inconclusive means small, poorly fitted or top-dose-only effect, or another doubt; inactive means flat fitted curve, though single readings scatter.
# Columns and labels:
# [1] = biological target: Lysosomal acid glucosylceramidase (Homo sapiens) (UniProt P04062); assay: Glucocerebrosidase-p2 (AID 348; in the data active means potency below about 10 µM; further: potency means the concentration at half of the fitted maximal effect); conditions: purified GBA, blue fluorogenic substrate, 40 min
# Sequence of Lysosomal acid glucosylceramidase (Homo sapiens) (P04062 whole entry, looked up): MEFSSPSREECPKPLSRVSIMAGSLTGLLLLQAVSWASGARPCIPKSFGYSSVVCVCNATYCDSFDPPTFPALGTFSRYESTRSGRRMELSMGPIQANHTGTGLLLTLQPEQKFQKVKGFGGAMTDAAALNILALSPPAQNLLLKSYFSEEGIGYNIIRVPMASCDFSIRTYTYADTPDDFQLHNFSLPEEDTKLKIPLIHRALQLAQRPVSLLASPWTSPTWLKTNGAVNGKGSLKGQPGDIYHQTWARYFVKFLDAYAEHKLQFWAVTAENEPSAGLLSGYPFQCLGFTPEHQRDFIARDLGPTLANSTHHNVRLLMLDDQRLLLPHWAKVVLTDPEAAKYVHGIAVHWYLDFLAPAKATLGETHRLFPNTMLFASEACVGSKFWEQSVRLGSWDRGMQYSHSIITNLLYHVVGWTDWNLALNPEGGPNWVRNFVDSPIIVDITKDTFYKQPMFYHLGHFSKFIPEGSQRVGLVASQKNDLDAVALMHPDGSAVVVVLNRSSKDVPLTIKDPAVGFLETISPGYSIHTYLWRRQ
# How it was run: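 Compounds titrated from 0.6 nM upwards against 0.2 nM enzyme in pH 5.9 citric acid/KH2PO4, taurocholate, tween-20; blue fluorogenic substrate 80 uM, 40 min room temperature, stopped and read Ex 365/Em 440 for AC50.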
# [2] = AP1 Signaling Pathway (AID 357); conditions: ME-180 AP-1-bla reporter, EGF-induced, beta-lactamase ratio, 5 h; at 7.69 µM (top of the series) unless noted;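 further: ME-180 reporter cells stimulated with EGF at its EC50 level; on the % scale 0 is the no-effect control and ±100 the full control effect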
# How it was run: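 Cells are seeded overnight, exposed to compound titrations and an EC50 level of EGF for 5 hours at 37 °C, then loaded with CCF4 dye for 2.5 hours. Beta-lactamase activity under the AP-1 element is read as a blue/green ratio.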
# [3] = biological target: Cytochrome P450 1A2 (Homo sapiens) (UniProt P05177); assay: p450-cyp1a2 (AID 410; calls by dose curve; further: potency means the concentration at half of the fitted maximal effect;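 on activity change, negative = inhibition: -100% = full effect of reference inhibitor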); conditions: recombinant CYP1A2, luciferin-ME demethylation, luminescence; series mostly up to 11.4 µM
# Sequence of Cytochrome P450 1A2 (Homo sapiens) (P05177 whole entry, looked up): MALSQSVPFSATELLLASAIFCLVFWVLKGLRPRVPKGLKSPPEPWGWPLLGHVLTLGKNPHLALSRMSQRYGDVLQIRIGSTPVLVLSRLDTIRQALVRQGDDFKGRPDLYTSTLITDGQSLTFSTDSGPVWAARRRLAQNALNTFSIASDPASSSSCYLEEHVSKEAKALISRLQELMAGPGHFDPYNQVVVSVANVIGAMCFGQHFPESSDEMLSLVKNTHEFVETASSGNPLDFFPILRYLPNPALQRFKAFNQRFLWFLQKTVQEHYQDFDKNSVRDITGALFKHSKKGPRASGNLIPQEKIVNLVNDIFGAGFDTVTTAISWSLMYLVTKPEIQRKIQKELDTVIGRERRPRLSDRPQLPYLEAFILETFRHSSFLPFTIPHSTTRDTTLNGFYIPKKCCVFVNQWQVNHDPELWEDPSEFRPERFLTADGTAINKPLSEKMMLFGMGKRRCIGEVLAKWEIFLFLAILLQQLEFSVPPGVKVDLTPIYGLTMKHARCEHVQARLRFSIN
# How it was run: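 Luminescent readout of luciferin formed from Luciferin-ME by human CYP1A2; data normalized against complete inhibition by 57 uM furafylline. Enzyme 20nM, substrate 100uM at Km, 100mM KPO4 buffer, 60 min reaction at room temperature.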
# [4] = biological target: Glucocorticoid receptor (Homo sapiens) (UniProt P04150); assay: GR-GFP Redistribution (AID 450;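 active means compounds whose dose series gives a full or clear partial fitted curve of increased nuclear translocation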; further: potency means the concentration at half of the fitted maximal effect); conditions: U2OS GR-GFP nuclear translocation, laser cytometry, 2 h
# Sequence of Glucocorticoid receptor (Homo sapiens) (P04150 whole entry, looked up, the tested form may be a part): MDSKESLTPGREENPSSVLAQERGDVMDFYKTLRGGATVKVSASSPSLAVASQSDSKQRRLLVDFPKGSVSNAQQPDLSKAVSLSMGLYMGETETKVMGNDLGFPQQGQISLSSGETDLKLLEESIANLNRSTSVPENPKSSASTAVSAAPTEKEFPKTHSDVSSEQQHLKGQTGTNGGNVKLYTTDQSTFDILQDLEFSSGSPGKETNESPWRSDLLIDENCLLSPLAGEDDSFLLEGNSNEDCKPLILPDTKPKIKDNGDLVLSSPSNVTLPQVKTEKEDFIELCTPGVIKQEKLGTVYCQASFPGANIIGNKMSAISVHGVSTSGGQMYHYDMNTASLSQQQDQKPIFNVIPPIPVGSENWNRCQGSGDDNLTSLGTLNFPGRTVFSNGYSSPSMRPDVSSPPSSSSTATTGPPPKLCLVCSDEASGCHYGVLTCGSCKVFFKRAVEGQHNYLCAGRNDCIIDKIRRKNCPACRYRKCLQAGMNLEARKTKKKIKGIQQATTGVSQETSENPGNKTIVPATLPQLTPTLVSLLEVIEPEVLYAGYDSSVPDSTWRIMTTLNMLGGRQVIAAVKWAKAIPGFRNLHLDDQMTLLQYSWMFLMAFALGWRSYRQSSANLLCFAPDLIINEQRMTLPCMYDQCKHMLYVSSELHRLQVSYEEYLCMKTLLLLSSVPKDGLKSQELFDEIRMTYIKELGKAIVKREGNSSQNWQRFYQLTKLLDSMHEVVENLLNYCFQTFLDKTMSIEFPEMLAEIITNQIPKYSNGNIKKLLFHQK
# [5] = biological target: Mitogen-activated protein kinase 10 (Mus musculus) (UniProt Q61831); assay: JNK3 AlphaScreen Assay (AID 530); conditions: JNK3 lysate, c-Jun phosphorylation; series mostly up to 57.1 µM;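 further: kinase came from lysate of stimulated human HepG2 cells; signal reports phosphorylation of biotinylated GST-cJun 1-79 at Ser73 with 10 µM ATP; on the % scale 0 is the no-effect control and ±100 the full control effect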
# How it was run: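 Pre-activated (IL-1β/TNFα) JNK3 in HepG2 lysates phosphorylates biotin-GST-cJun(1-79), 10 uM ATP; anti-phospho-cJun(Ser73) AlphaScreen read at room temperature, pH 7.6 Tris buffer. Compounds pre-incubated 15 min as titrations.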
# [6] = biological target: 3',5'-cyclic-AMP phosphodiesterase 4B (Homo sapiens) (UniProt Q07343); assay: qHTS Assay for Inhibitors of PDE-IV (AID 607; active means well fitted activation curve with a large enough effect in the main read-out, with a control signal flat, not every such curve was filed as active; further: % of control where 0% means no effect); conditions: HEK293 ACTOne CNG channel cells, membrane potential fluorescence; series mostly up to 22.9 µM
# Sequence of 3',5'-cyclic-AMP phosphodiesterase 4B (Homo sapiens) (Q07343 whole entry, looked up): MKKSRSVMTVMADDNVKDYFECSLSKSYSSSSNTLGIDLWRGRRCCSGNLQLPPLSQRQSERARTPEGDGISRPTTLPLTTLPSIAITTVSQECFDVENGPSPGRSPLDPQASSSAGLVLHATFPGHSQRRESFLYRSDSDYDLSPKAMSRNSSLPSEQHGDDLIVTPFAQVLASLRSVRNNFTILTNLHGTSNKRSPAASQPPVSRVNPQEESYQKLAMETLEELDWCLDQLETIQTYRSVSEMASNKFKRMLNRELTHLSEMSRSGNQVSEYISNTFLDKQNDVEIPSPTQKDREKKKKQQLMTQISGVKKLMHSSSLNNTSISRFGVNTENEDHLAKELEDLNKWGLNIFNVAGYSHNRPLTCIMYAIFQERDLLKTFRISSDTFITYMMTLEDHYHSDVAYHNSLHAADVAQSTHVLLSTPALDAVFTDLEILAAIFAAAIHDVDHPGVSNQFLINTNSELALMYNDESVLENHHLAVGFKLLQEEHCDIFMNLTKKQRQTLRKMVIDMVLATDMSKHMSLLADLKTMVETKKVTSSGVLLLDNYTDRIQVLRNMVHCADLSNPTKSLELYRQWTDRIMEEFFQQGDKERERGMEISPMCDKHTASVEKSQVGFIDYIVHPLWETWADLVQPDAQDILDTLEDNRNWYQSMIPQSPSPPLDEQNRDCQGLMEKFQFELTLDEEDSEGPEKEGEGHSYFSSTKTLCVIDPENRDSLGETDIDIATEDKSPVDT
# How it was run: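 The readout is membrane depolarisation from a cAMP-sensing CNG channel, detected with a potential dye at ex 535/em 590. Cells were HEK293-derived (endogenous PDE-IV) at 1000 cells/well, titrated up to 22.9 uM final.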
# [7] = Stat Signaling Pathway (AID 446); conditions: ME-180 SIE beta-lactamase reporter, IL-6 stimulated, 5 h; at 7.69 µM (top of the series) unless noted;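 further: ME-180 cervical cancer cells given 40 pM IL-6 alongside compound; SIE-controlled beta-lactamase reporter measured as 460/530 nm FRET emission ratio; on the % scale 0 is the no-effect control and ±100 the full control effect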
# How it was run: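 Screening format detects activators and inhibitors alike: ME-180 SIE-bla cells stimulated at 40 pM IL-6 for 5 hrs with compound, then dual-emission beta-lactamase read at 405 nm excitation.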
# [8] = biological target: Glucocorticoid receptor (Homo sapiens) (UniProt P04150); assay: GR-EFC Redistribution (AID 451; calls by dose curve; further: potency means the concentration at half of the fitted maximal effect); conditions: CHO-K1 GR-EFC translocation, beta-gal luminescence, 2 h
# How it was run: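 CHO-K1 cells expressing nuclear EA and GR-ED fragments of b-gal; compounds titrated up to 46 uM final, 2 h at 37 C. GR nuclear translocation read as complemented b-gal luminescence after 1 h RT detection.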
# [9] = biological target: Cytochrome P450 2C9 (Homo sapiens) (UniProt P11712); assay: qHTS Assay for Inhibitors and Substrates of Cytochrome P450 2C9 (AID 883; active means well fitted inhibition curve with a large enough effect; further: nearly all actives have a fitted effect of over 60% in size; further: potency means the concentration at half of the fitted maximal effect); conditions: recombinant CYP2C9, luciferin-H luminescence, 60 min; series mostly up to 57.1 µM
# Sequence of Cytochrome P450 2C9 (Homo sapiens) (P11712 whole entry, looked up): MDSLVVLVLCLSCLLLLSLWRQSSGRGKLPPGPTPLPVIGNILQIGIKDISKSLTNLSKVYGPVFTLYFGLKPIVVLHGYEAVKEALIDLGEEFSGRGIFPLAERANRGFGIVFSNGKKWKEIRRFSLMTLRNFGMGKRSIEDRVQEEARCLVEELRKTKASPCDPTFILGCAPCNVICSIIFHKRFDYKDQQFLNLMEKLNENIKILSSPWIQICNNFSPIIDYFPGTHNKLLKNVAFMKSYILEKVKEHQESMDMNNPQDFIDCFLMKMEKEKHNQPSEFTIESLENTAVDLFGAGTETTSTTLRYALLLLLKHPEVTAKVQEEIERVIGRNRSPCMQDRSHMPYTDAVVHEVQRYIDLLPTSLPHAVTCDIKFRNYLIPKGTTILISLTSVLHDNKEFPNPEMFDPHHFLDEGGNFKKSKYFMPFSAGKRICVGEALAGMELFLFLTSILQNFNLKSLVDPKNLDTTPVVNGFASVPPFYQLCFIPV
# How it was run: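 Signal: luciferase luminescence reporting luciferin produced by CYP2C9. Conditions: 10nM enzyme, Luciferin-H 100uM at KM, 25mM KPO4, 37C, 60 min NADPH-driven reaction. Reference: 57uM sulphaphenazole as 100% inhibition.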
# [10] = biological target: Cytochrome P450 2D6 (Homo sapiens) (UniProt P10635); assay: qHTS Assay for Inhibitors and Substrates of Cytochrome P450 2D6 (AID 891; active means well fitted inhibition curve with a large enough effect; further: nearly all actives have a fitted effect of over 60% in size; further: potency means the concentration at half of the fitted maximal effect); conditions: recombinant CYP2D6, luciferin-ME EGE luminescence; series mostly up to 11.4 µM
# Sequence of Cytochrome P450 2D6 (Homo sapiens) (P10635 whole entry, looked up): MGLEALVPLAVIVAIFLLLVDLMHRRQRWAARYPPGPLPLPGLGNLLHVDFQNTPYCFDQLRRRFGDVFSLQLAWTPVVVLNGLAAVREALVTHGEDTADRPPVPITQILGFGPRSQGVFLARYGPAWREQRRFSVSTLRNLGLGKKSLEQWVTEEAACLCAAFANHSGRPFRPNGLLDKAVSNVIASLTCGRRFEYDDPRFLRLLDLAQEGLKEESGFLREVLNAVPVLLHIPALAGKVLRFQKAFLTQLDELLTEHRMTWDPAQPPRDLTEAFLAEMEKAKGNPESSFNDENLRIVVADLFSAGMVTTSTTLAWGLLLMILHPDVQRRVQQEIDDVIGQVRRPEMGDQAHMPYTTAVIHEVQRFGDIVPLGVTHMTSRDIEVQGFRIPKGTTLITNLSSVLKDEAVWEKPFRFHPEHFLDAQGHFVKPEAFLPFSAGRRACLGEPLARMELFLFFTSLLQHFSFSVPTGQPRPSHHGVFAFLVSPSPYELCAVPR
# How it was run: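 Human CYP2D6 (5 nM) with 30 uM Luciferin-ME EGE (at Km) in 100 mM KPO4, compound preincubated 10 min, then NADPH regeneration system for 60 min at room temperature. Luciferin read by luminescence; normalized to 1.43 uM quinidine.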
# [11] = biological target: Cytochrome P450 2C19 (Homo sapiens) (UniProt P33261); assay: qHTS Assay for Inhibitors and Substrates of Cytochrome P450 2C19 (AID 899; active means well fitted inhibition curve with a large enough effect; further: on the % scale 0 is the no-effect control and ±100 the full control effect; nearly all actives have a fitted effect of over 60% in size); conditions: recombinant CYP2C19, luciferin-H EGE luminescence; series mostly up to 11.4 µM
# Sequence of Cytochrome P450 2C19 (Homo sapiens) (P33261 whole entry, looked up): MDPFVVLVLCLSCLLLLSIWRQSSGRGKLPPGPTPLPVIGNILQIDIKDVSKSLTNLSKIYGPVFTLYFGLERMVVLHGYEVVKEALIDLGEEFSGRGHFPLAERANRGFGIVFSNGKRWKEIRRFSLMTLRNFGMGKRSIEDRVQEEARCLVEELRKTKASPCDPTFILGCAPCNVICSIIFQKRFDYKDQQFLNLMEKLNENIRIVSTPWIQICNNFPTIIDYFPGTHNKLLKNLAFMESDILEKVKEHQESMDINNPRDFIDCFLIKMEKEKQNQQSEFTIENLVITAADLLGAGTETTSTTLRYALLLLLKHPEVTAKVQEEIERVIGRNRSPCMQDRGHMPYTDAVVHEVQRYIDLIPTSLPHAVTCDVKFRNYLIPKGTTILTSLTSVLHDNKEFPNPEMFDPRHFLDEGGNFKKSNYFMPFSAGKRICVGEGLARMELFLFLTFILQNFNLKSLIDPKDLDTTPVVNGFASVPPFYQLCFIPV
# How it was run: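 Signal comes from luciferase acting on luciferin released by CYP2C19-mediated hydroxylation of Luciferin-H EGE, 10uM (KM). Assay mix: 5nM enzyme, 50mM KPO4; 60 min at 37C with NADPH regeneration. Data normalized against 57uM ketoconazole.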
# [12] = NFAT Signaling Pathway (AID 444); conditions: Jurkat NFAT-bla M1, carbachol, beta-lactamase ratio, 5 h; at 7.69 µM (top of the series) unless noted;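 further: carbachol stimulus at about its EC50 of 1 µM final; on the % scale 0 is the no-effect control and ±100 the full control effect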
# How it was run: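 Jurkat cells with NFAT-driven β-lactamase reporter and co-expressed M1 receptor, stimulated with carbachol (final 1 uM, ~EC50), compound titration, 5 h at 37 °C. CCF4 loaded 1 h at RT; 460/530 nm ratio gave %activity and AC50.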
SMILES,Potency [1],"activity change, negative = inhibition [2]",Potency [3],Potency [4],"activity change, negative = inhibition [5]",outcome [6],"activity, negative = inhibition [7]",Potency [8],"activity change, negative = inhibition [9]",Potency [10],Potency [11],"activity change, negative = inhibition [3]","activity change, negative = inhibition [12]",Potency [9]
c1cncc(CNCCN2CCNCC2)c1,> 11.4 µM,5.14%,inactive,> 46 µM,1.33% [at 11.4 µM],inactive,–,–,–,–,–,–,–,–
CN[C@H]1[C@H](C)O[C@@H](O[C@@H]2C/C=C(/C)C/C(C)=C\C=C/CC[C@@H](C)CNC(=O)/C=C\C=C/[C@H]2C)C[C@@H]1O,> 11.4 µM,-6.3%,inactive,> 46 µM,1.47% [at 11.4 µM],inactive,-1.24%,> 9.22 µM,-5.72% [at 11.4 µM],inactive,inactive,–,–,–
N[C@@H](Cc1cc(Br)c(O)c(Br)c1)C(=O)O,> 11.4 µM,-11.9%,inactive,> 46 µM,1.55% [at 11.4 µM],inactive,5.31%,> 9.22 µM,–,–,–,–,–,–
C[C@H](c1ccccc1)N1CCN([C@@H](C)c2ccccc2)CC1,> 11.4 µM,-6.57%,–,> 46 µM,1.95% [at 11.4 µM],–,-0.496%,> 9.22 µM,–,0.0631 µM (active),–,-16% [at 2.29 µM],–,–
N=C(N)SCc1ccc(Cl)c2ccccc12 (tested in a mixture with another compound),> 11.4 µM,6.29% and 5.72%,251 nM (active) and 158 nM (active),–,3.26% [at 11.4 µM] and 4.92% [at 11.4 µM],inactive,-8.84% and -10.7%,–,–,3.16 µM (active),–,–,-1.16%,3.98 µM (active)
COc1cc2cc(c1Cl)N(C)C(=O)C[C@H](OC(=O)C(C)C)[C@]1(C)O[C@@H]1[C@@H](C)[C@H]1C[C@](O)(NC(=O)O1)[C@@H](OC)/C=C\C=C(\C)C2,> 11.4 µM,23.1%,inactive,0.278 µM (active),2.93% [at 11.4 µM],inactive,6.86%,–,–,inactive,inactive,–,–,–
